Assay outcomes deposited in PubChem by National Center for Advancing Translational Sciences (NCATS).
Hits are enriched below; roughly 19% of the tested compounds scored in any of these assays.
ELG1 repair inh: qHTS screen for small molecules that inhibit ELG1-dependent DNA repair in human embryonic kidney (HEK293T) cells expressing luciferase-tagged ELG1; AID 504467, 2011; Potency, µM (titrated, usually from 46.1 µM), for inactives: at the top dose activity change, negative = inhibition, most hits filed as inhibitors; 330,000 tested, 2.3% active; HEK293T ELG1-luciferase reporter, luminescence, 16 h; DNA damage induced by 5-fluorouridine; also: potency is read from the fitted curve at half-maximal effect; nearly all actives have a fitted effect of over 55% in size
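DMSO vehicle served as the neutral condition. Each well held 2,000 cells given 5-fluorouridine plus compound; after 16 hr at 37 °C/5% CO2, ONE-Glo was added and luciferase measured 30 min later.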
TDP1 inh: qHTS Assay for Inhibitors of Tyrosyl-DNA Phosphodiesterase (TDP1); AID 485290, 2010; recombinant TDP1, AlphaScreen DNA substrate cleavage; 350,000 tested, 0.28% active; Potency, µM (top dose mostly 130 µM), without a hit: at the top dose activity change, negative = inhibition, most hits filed as inhibitors; also: potency is read from the fitted curve at half-maximal effect; nearly all actives have a fitted effect of over 40% in size
Target sequence (Q9NUW8 whole entry, looked up): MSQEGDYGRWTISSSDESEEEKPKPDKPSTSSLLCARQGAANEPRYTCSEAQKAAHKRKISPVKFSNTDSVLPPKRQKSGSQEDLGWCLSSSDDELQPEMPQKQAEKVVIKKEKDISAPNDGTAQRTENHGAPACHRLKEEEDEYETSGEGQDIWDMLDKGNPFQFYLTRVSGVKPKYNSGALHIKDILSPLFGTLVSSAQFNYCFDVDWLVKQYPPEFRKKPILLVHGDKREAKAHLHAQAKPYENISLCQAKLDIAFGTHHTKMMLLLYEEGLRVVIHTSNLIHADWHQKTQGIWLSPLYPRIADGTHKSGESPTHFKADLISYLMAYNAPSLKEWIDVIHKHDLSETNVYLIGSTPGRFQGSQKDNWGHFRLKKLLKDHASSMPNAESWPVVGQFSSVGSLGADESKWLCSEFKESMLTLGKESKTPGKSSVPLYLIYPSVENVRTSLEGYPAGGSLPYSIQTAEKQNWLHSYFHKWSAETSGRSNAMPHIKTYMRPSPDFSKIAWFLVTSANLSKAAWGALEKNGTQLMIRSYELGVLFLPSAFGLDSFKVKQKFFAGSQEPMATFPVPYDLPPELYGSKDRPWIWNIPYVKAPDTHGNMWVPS
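Tdp1 1 nM final; 15 min RT w/ cpd; substrate 15 nM, 5 min; beads 10 ug/ml, 10 min; AlphaScreen read. Neg ctrl: no enzyme.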
TDP1 cell noCPT: qHTS for Inhibitors of human tyrosyl-DNA phosphodiesterase 1 (TDP1): qHTS in cells in absence of CPT | DT40 Tdp1-/- hTDP1 cells, no CPT, ATP luminescence, 48 h | Potency, µM (top dose mostly 46.2 µM), for the others: top-dose activity change, negative = growth inhibition, actives largely listed as inhibitors | 420,000 tested, 15% active | AID 686978, 2013; also: potency is read from the fitted curve at half-maximal effect; nearly all actives have a fitted effect of over 55% in size
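Cells were dispensed at 400 per well, compounds added by pin tool, plates incubated ≥48 hr at 37 °C, then CellTiter-Glo added for 30 min at room temperature before luminescence reading. Line: DT40 Tdp1-/- complemented with hTDP1; camptothecin omitted.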
IL1B secr inh: qHTS for Inhibitors of Inflammasome Signaling: IL-1-beta AlphaLISA Primary Screen; THP-1 LPS/ATP IL-1B secretion, AlphaLISA, 16 h; stronger effect = lower value; activity change, % at 57.5 µM; 360,000 tested, 4.7% active; in the data active = activity change below about -50%; inconclusive = mostly about -30% to -49%
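Secreted IL-1B measured by AlphaLISA bead assay after 16 h compound exposure of THP-1 cells; compounds (final up to 57.5 uM) added 1 h before LPS (250 ng/mL) and ATP (1.25 mM) stimulation; lower signal means less secretion.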
DT40 TDP1 CPT: qHTS for Inhibitors of human tyrosyl-DNA phosphodiesterase 1 (TDP1): qHTS in cells in presence of CPT | Potency, µM (doses to about 46.2 µM), without a hit: top-dose activity change, negative = growth inhibition, usual class: inhibitors | 420,000 tested, 12% active | chicken DT40 Tdp1-/-;hTDP1 cells + 20 nM CPT, ATP luminescence, 48 h | AID 686979, 2013; also: potency is read from the fitted curve at half-maximal effect; nearly all actives have a fitted effect of over 55% in size
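Cell growth measured by CellTiter-Glo luminescence after a minimum 48 h, 37 C compound exposure with 20 nM CPT in Tdp1-knockout DT40 cells stably expressing hTDP1, seeded 400/well; qHTS titration format.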
Giardia kill: Small Molecules that selectively kill Giardia lamblia: qHTS; 340,000 tested, 0.15% active; AID 540267, 2011; Giardia lamblia trophozoite viability; activity change, % at 7.66 µM, hits read low; in the data active = activity change below about -80%; inconclusive = between about -30% and that limit;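 also: parasites exposed to compound for two days anaerobically before the ATP read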
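Killing of trophozoites was scored by loss of ATP luminescence after a 48 hrs anaerobic exposure to compounds at 37 deg C, using 100 cells per well.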
* hit, by the source's call; u = inconclusive; x = no result given; [ ] = remark or other dose. Unless noted, calls follow the shape of the dose curve; as a rule, active = well fitted curve in the direction sought with a large enough effect; inconclusive = small, poorly fitted or top-dose-only effect, or another doubt; inactive = no such curve, though single readings can be large; an effect the other way counts as inactive or inconclusive. % is scaled to controls: 0 for no effect and ±100 for the full control effect.

SMILES	ELG1 repair inh	TDP1 inh	TDP1 cell noCPT	IL1B secr inh	DT40 TDP1 CPT	Giardia kill
COCCCn1c(=O)c2ccccc2n(Cc2cccc(C)c2)c1=O	-11%	1%	-14%	-12	-18%	24
O=C(NNC(=O)C(c1ccccc1)c1ccccc1)c1ccccn1	13%	8%	2.3µM*	-68*	2.9µM*	1
COc1ccc(CNC(=O)C(=O)NCC2OCCCN2S(=O)(=O)c2cccs2)cc1 (stereo not drawn)	-5%	1%	7%	0	1%	-10
Fc1ccc(C(Nc2ccccn2)c2c[nH]c3ccccc23)cc1 (stereo not drawn)	-18%	4%	u	-22	u	4
CC1=C(C#N)C(c2cn(-c3ccccc3)nc2-c2cccs2)C(C#N)=C(C)N1	-24%	3%	-24%	-90*	-18%	2
CCN(CC)C(=O)c1sc2c(c1C)c(=O)n(-c1ccc(Cl)c(Cl)c1)c(=O)n2Cc1ccccc1C#N	x	-1%	u	x	u	x
CC/C(=C\C(=O)c1ccncc1)Nc1ccc(Br)cc1	1%	1%	u	-67*	u	16
CN(C)S(=O)(=O)c1cccc(NC(=O)CSc2nc3ccccc3[nH]2)c1	13µM*	8%	u	-61*	u	16
CN(CC(=O)Nc1ccccc1Br)C(=O)CCCSc1nc2ccccc2[nH]1	2%	x	-22%	5	-10%	7
COC(=O)C(CC(C)C)NC(=O)C(Cc1ccccc1)NC(=O)C1CCCN1C(=O)OC(C)(C)C (stereo not drawn)	11%	3%	8%	-71*	-2%	7
Cc1ccc2cc(CN(Cc3ccco3)C(=O)NC3CCCCC3)c(=O)[nH]c2c1C	7.3µM*	7%	29µM*	u	16µM*	18
Cc1ccccc1N(C(=O)c1snc(C(N)=O)c1N)C(C(=O)NCc1ccccc1)c1ccc(O)cc1 (stereo not drawn)	u	x	26µM*	-100*	23µM*	3
CCc1ccc(C2c3c(oc4ccc(C)cc4c3=O)C(=O)N2c2nc(C)c(C)s2)cc1 (stereo not drawn)	x	-1%	-17%	x	-21%	x
Cc1ccccc1/C=C1\C(=O)Nc2ccc(F)cc21	-4%	x	u	5	-24%	17
Cc1cc(=O)n(Cc2ccccc2Cl)c2c1c(C)nn2-c1ccccc1	x	2%	u	x	u	x
CCC(=O)C1=C(O)C(c2cccc(Oc3ccccc3)c2)CCC1=O (stereo not drawn)	u	-1%	9.2µM*	0	21µM*	14
O=[N+]([O-])CC(c1ccc(F)cc1)c1c[nH]c2ccccc12 (stereo not drawn)	u	x	6.5µM*	0	7.3µM*	-21
CCNC(=S)NC1CC2CCCC(C1)N2Cc1ccco1 (stereo not drawn)	-5%	4%	-6%	10	6%	27
O=C(O)c1ccc(S(=O)(=O)Nc2ccc(O)c(Sc3nc4ccccc4s3)c2)cc1	-7%	-10%	-1%	31	4%	10
NC(=O)c1nnn(Cc2cc(Cl)c(C(=O)c3ccc(Cl)cc3)c(Cl)c2)c1N	x	x	16µM*	0	4.6µM*	x
COc1ccc(/C(C)=N/NC(=S)Nc2cc(C)ccc2C)cc1	-17%	5%	23µM*	13	23µM*	1
COc1cccc2cc(C(=O)Nc3ccc(C)cc3)c(=O)oc12	x	-3%[12.3 µM]	-1%	x	-6%	x
Cn1c(CN2CCCCC2)nc2cc(NC(=O)c3cccs3)ccc21	0%	0%	-24%	-7	u	-13
O=C(CCl)N(c1ccccc1)c1ccccc1	21µM*	5%	1.8µM*	-108*	2.1µM*	-21
CCOc1ccc(NC(=O)Cn2c(=O)c(CNc3ccc(CC)cc3)cc3cc4c(cc32)OCO4)cc1	x	6%	x	x	x	x
SMILES	ELG1 repair inh	TDP1 inh	TDP1 cell noCPT	IL1B secr inh	DT40 TDP1 CPT	Giardia kill
Cc1ccccc1C(=O)OCC(=O)NCC1COc2ccccc2O1 (stereo not drawn)	19%	-13%	18µM*	0	u	20
CCCC(CNC(C)=O)(C1=CCCCC1)c1ccccc1 (stereo not drawn)	x	x	13µM*	19	18µM*	x
COc1ccc(-c2nonc2NC(=O)c2oc3ccccc3c2C)cc1OC	u	-3%	-16%	0	-25%	34
Cc1ccc(-n2nc(C(=O)N(C)c3ccc(C)c(C)c3)c3c4ccccc4n(C)c3c2=O)cc1	x	5%	13µM*	x	16µM*	x
CCOc1ccc(S(=O)(=O)NC(C)C(=O)NCc2cccnc2)cc1 (stereo not drawn)	9%	x	0%	11	-3%	-13
COc1ccc(-c2sc3ccc(OC)cc3c2C#CCCO)cc1	-24%	x	u	0	u	12
Cc1ccc(C(=O)Nc2ccc(N3CCN(C(=O)c4ccco4)CC3)cc2)c(Cl)c1	18µM*	x	13µM*	u	u	4
CC1(C)Cc2ccccc2-c2nnc(SCC(=O)Nc3ccc4c(c3)OCO4)n21	14%	2%	u	u	16µM*	-17
O=[N+]([O-])c1ccc(Cl)cc1Sc1nc2ccccc2o1	-1%	10%	u	-58*	u	-4
